PubChem BioAssay (EPA / NIEHS)
“And” between values parts separate entries of the source, which are not always exact repeats. Equal values may be shown once. A structure can be active in one record and inactive in another. The source made the active and inactive calls. The calls were made as follows: active = hit-call score of the fitted dose curve at least 0.9, where 1 is the maximum; inactive = score below 0.9.

test: CCTE_Shafer_MEA_dev_network_spike_peak: CCTE's Neural Network Formation Assay for Mean Number of Electrodes in Network Spike, Shafer Lab (AID 2284049)
Method: CCTE_Shafer_MEA_dev assay is conducted using Axion Biosystems 48 well microelectrode array (MEA) plates and Maestro recording system. Each well of the MEA plate contains a grid of 16 microelectrodes embedded in the culture surface. Electrically active cells, such as neurons, can be cultured over the electrodes, and electrical activity in these cells can be recorded extracellularly. The spontaneous firing of neurons is captured from each electrode on a microsecond timescale providing both temporally and spatially precise data. […] The CCTE_Shafer_MEA_dev assay uses primary cultures of rat cortical neurons. Recordings are made on days post-plating 5, 7, 9 and 12. As these cultures mature over time, neural networks develop functional activity and form cohesive networks in which electrical activity can be highly coordinated. CCTE_Shafer_MEA_dev_network_spike_peak is 1 of 19 assay components of the CCTE_Shafer_MEA_dev assay. It measures the average number of electrodes participating at the peak of a network spike (the peak of a temporally-clustered group of action potential firing across multiple electrodes) during a recording in a microelectrode array (MEA) using Axion Biosystems Maestro 768 channel amplifier with the AxIS adaptive spike detector. To collapse across multiple recordings made on days post-plating 5, 7, 9 and 12, the trapezoidal area-under-the-curve of the component is calculated.Data from the assay component CCTE_Shafer_MEA_dev_network_spike_peak was analyzed into 1 assay endpoint. This assay endpoint, CCTE_Shafer_MEA_dev_network_spike_peak, was analyzed in the negative analysis fitting direction relative to DMSO as the negative control and baseline of activity. Using a type of functional reporter, gain or loss-of-signal activity can be used to understand electrical activity.
On the day prior to culture, each well was coated thoroughly with 150 uL of 0.05% polyethyleneimine (PEI, Sigma Cat P3143) in 50 mM HEPES (Sigma Cat H7523) at a pH of 8. The plate was incubated at 37C for one hour. PEI was rinsed out with 500 uL of sterile water three times. Plates were stored at 4C until the day of culture. This culture was plated at a seeding density of 1.5 x 10^5 cells/well on a 48-well MEA plate, prepared as described above. Cells were administered via a 25 uL media/laminin ([…]; Sigma Cat L2020-1MG) drop directly onto the microelectrode array, as adding the cells with the laminin results in better attachment than pre-coating with laminin. After 2 hours, an additional 475 uL of cortical media was added and the cells returned to the incubator. Exposure starts at day 0 of plating and is continued over twelve days of network development until the experiment is terminated. Cells are fed with fresh medium on DIV 5 and 9, following the recordings on those days. The entire volume of media in the well is exchanged and any vehicle or compound treatment is renewed. Complete details are found in OP-NHEERL/ISTD/SBB/TJS/2015-03-r0 (available on request, email shafer.tim@epa.gov). Measurement of the electrical activity is non-invasive, and recordings can be made from the same plate over multiple different days of the culture. In cortical neurons, this allows for the measurement of extracellular action potentials over the period during which networks form in the MEA plate.

Row | SMILES | outcome | AC50
1 | O=S(=O)(O)C(F)(F)C(F)(F)C(F)(F)C(F)(F)C(F)(F)C(F)(F)F | inactive | 9.07 µM (active)
2 | COc1ccc(O)c(C(C)(C)C)c1 | inactive | 
3 | CO/C=C(/C(=O)OC)c1ccccc1COc1cccc(C(F)(F)F)n1 |  | 212 nM (active) and 741 nM (active)
4 | CCC(C)(c1ccc(O)cc1)c1ccc(O)cc1 |  | 10 µM (active)
5 | ClC1=C(Cl)[C@]2(Cl)[C@@H]3[C@H]4C[C@H]([C@@H]5O[C@H]45)[C@@H]3[C@@]1(Cl)C2(Cl)Cl | inactive | 
6 | ClC1=C(Cl)[C@]2(Cl)[C@@H]3[C@@H]4C[C@@H]([C@H]5O[C@@H]45)[C@@H]3[C@@]1(Cl)C2(Cl)Cl |  | 10.8 µM (active)
7 | NS(=O)(=O)C(F)(F)C(F)(F)C(F)(F)C(F)(F)C(F)(F)C(F)(F)C(F)(F)C(F)(F)F | inactive | 26.7 µM (active)
8 | O=C(O)C(F)(F)C(F)(F)C(F)(F)C(F)(F)C(F)(F)C(F)(F)C(F)(F)C(F)(F)F | inactive | 
9 | CCOP(=S)(OCC)SCSC(C)(C)C |  | 23.1 µM (active) and 13.9 µM (active)
10 | c1cc2ccc3cccc4ccc(c1)c2c34 | inactive | 
11 | ClC1=C(Cl)[C@]2(Cl)[C@@H]3[C@@H](Cl)[C@H]4O[C@H]4[C@@H]3C1(Cl)C2(Cl)Cl |  | 25 µM (active)
12 | Clc1ccc(C(c2ccccc2Cl)C(Cl)(Cl)Cl)cc1 (stereo not given) |  | 2.73 µM (active)
13 | Oc1ccc(C(c2ccc(O)cc2)(C(F)(F)F)C(F)(F)F)cc1 |  | 16.9 µM (active) and 18.5 µM (active)
14 | O=S(=O)(O)C(F)(F)C(F)(F)C(F)(F)C(F)(F)F | inactive | 15 µM (active)
15 | C=CC(N)=O | inactive | 
16 | ClC(Cl)=C(c1ccc(Cl)cc1)c1ccc(Cl)cc1 |  | 4 µM (active)
17 | O=C(O)C(F)(F)C(F)(F)C(F)(F)C(F)(F)C(F)(F)F | inactive | 
